Experimental findings from PubChem BioAssay (Tox21) are described below.

Structures are written as SMILES. Results filed as inconclusive are left out. Where a call stands in place of a potency, no number is given. Activity calls are given as the source filed them. Calls come from the whole dose curve; as a rule, active = well fitted inhibition curve with a large enough effect in the signal ratio in the repeat runs (not every such curve was filed as active); inconclusive = weak or mixed curves, or effect the other way; inactive = no such curve, though single readings can be large or run the other way; the % refers to the signal ratio.

Peroxisome proliferator-activated receptor delta (Homo sapiens), sequence (Q03181 whole entry, looked up): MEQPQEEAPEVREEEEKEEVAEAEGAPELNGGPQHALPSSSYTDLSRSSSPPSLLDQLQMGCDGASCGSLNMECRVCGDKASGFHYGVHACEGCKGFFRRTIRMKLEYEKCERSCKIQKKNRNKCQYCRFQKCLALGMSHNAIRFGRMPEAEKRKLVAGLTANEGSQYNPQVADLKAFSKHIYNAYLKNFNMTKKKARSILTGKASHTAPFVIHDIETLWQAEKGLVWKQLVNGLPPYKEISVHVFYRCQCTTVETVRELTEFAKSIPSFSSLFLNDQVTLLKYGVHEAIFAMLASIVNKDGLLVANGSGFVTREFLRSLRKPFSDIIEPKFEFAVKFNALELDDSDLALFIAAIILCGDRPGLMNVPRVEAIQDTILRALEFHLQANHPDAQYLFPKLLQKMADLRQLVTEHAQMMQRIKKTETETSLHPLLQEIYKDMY

One experiment has as its target Peroxisome proliferator-activated receptor delta (Homo sapiens) (UniProt Q03181). Nature of the experiment: qHTS assay to identify small molecule antagonists of the peroxisome proliferator-activated receptor delta (PPARd) signaling pathway (AID 743215).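 Note: cells stimulated with agonist L165041 at 300 nM final during compound exposure.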 Note: potency is the fitted concentration of half-maximal effect. The settings on record: HEK293H PPARd-UAS-bla, beta-lactamase FRET ratio, antagonist, 17 h; series mostly up to 62 µM. In a few lines: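 Antagonist-mode beta-lactamase reporter screen: HEK293H cells with UAS-bla under PPARd control, stimulated by 300 nM L165041 (final) alongside test compound for 17 h at 37 C, then FRET fluorescence after 2 h substrate incubation.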
Regarding `Cc1cn([C@H]2C[C@H](F)[C@@H](CO)O2)c(=O)[nH]c1=O`, the Potency entry is “inactive”.
With `COc1cc(S(=O)(=O)Nc2ccccc2)c(OC)cc1N`, the Potency entry was “inactive”.
On the same count and under the same terms, next, `COc1ccc(/C=C/C(=O)c2ccc(OC)cc2OC)cc1`: 11.9 µM (active); `NC(=O)CCCCC(N)=O`: “inactive”; `CCNc1nc(N)nc(Cl)n1`: “inactive”.
For the compound `CN(C)CC/C=C1\c2ccccc2Sc2ccc(Cl)cc21`, the Potency entry is “inactive”.
As to `CCN(CC)CC(=O)Nc1c(C)cccc1C(=O)OC`, the Potency entry is “inactive”.
As for `Cc1cccc2sc(N)nc12`, the Potency entry is “inactive”.
As to `CC(O)Cn1cnc2c1c(=O)n(C)c(=O)n2C` (stereo not given), the Potency result is “inactive”.
As to `O=C(O)CN1C(=O)c2cccc3cccc(c23)C1=O`, the Potency result was “inactive”.
On to `CCCc1nc2c(C)cc(-c3nc4ccccc4n3C)cc2n1Cc1ccc(-c2ccccc2C(=O)O)cc1`, for which the Potency entry was “inactive”.
Consider `FC(F)(F)C(F)(F)C(F)(F)C(F)(F)CCI`, for which the Potency result was “inactive”.
In the case of `CCN(Cc1cccc(S(=O)(=O)O)c1)c1ccc(C(=C2C=CC(=[N+](CC)Cc3cccc(S(=O)(=O)O)c3)C=C2)c2ccccc2S(=O)(=O)[O-])cc1`, the Potency entry is “inactive”.
As to `COc1ccc2nc(S(=O)Cc3ncc(C)c(OC)c3C)[nH]c2c1` (stereo not given), the Potency result was “inactive”.
Still for that read-out and setting: the same measure for `COC(=O)CC(C(C)=O)C(=O)OC` (stereo not given): “inactive”.
Same read-out and setting: the same measure for `CC1CCC(C(C)CS)CC1S` (stereo not given): “inactive”.
Same read-out and setting: the same measure for `CCCCCCCC(=O)OCCCCCC`: “inactive”; for `COc1ccc(C)cc1`: “inactive”.
On to `CC(C)C(=O)OCCOc1ccccc1`, for which the Potency result was “inactive”.
As for `COC(=O)c1sccc1S(N)(=O)=O`, the Potency result was “inactive”.
On to `Nc1ccc(NC(=O)c2ccc(N)cc2)cc1`, for which the Potency result was “inactive”.
On the same count and under the same terms, next, `O=C(c1ccccc1)c1ccc(O)cc1`: “inactive”.
In the case of `CCN(Cc1cccc(S(=O)(=O)O)c1)c1ccc(C(=C2C=CC(=[N+](CC)Cc3cccc(S(=O)(=O)O)c3)C=C2)c2ccc(O)cc2S(=O)(=O)[O-])cc1`, the Potency entry is “inactive”.
With `Nc1ccc(N=Nc2ccc(N)cc2)cc1`, the Potency result was “inactive”.

A further experiment deals with Bile acid receptor (Homo sapiens) (UniProt Q96RI1). Nature of the experiment: qHTS assay to identify small molecule antagonists of the farnesoid-X-receptor (FXR) signaling pathway (AID 743217). The settings on record: HEK293T FXR-UAS-bla, beta-lactamase ratio, CDCA-stimulated, 16 h; series mostly up to 62.6 µM. A digest of the protocol: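 Beta-lactamase reporter under UAS control in HEK 293T cells; compound exposure 16 h at 37 °C in the presence of chenodeoxycholic acid (50 uM final); signal from B/G FRET substrate after 2 h at room temperature.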
Bile acid receptor (Homo sapiens), sequence (Q96RI1 whole entry, looked up): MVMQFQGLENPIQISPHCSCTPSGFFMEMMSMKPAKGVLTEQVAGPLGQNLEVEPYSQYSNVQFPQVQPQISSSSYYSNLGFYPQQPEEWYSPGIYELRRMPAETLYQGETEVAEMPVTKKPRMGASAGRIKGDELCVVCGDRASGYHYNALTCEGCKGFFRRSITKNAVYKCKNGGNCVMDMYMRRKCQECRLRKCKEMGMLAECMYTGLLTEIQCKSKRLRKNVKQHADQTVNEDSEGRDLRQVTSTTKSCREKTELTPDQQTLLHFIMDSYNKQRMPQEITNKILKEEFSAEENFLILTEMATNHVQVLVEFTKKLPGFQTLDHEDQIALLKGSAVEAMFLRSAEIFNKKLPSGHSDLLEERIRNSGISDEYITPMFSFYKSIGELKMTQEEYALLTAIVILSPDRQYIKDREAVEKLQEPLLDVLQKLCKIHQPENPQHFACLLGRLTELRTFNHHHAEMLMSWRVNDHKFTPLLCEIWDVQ
(In qHTS, concentration-response curves come from the screen itself.)
For the compound `COc1cc(S(=O)(=O)Nc2ccccc2)c(OC)cc1N`, the outcome was inactive.
In the case of `CC(C)(C)S`, the outcome was inactive.
For the compound `CC(O)Cn1cnc2c1c(=O)n(C)c(=O)n2C` (stereo not given), the outcome was inactive.
`O=C1NC(=O)c2cccc3cccc1c23`: the result was inactive.
For the compound `CCN(Cc1cccc(S(=O)(=O)O)c1)c1ccc(C(=C2C=CC(=[N+](CC)Cc3cccc(S(=O)(=O)O)c3)C=C2)c2ccccc2S(=O)(=O)[O-])cc1`, the result was inactive.
With `COC(=O)CC(C(C)=O)C(=O)OC` (stereo not given), the result was inactive.
With `Cc1cc(CCC(=O)OCCOCCOCCOC(=O)CCc2cc(C)c(O)c(C(C)(C)C)c2)cc(C(C)(C)C)c1O`, the result was inactive.
Regarding `COC(=O)c1sccc1S(N)(=O)=O`, the result was inactive.
Same read-out and setting: next, `CNC1CCCN(c2c(F)cc3c(=O)c(C(=O)O)cn(C4CC4)c3c2OC)C1` (stereo not given): “inactive”; `O=C(c1ccccc1)c1ccc(O)cc1`: “inactive”; `CCN(Cc1cccc(S(=O)(=O)O)c1)c1ccc(C(=C2C=CC(=[N+](CC)Cc3cccc(S(=O)(=O)O)c3)C=C2)c2ccc(O)cc2S(=O)(=O)[O-])cc1`: “inactive”.
